From PubChem BioAssay (NCATS)
Records with an inconclusive call do not appear. Activity calls are given as the source filed them. Calls come from the whole dose curve; as a rule, active = well fitted curve in the direction sought with a large enough effect; inconclusive = small, poorly fitted or top-dose-only effect, or another doubt; inactive = no such curve, though single readings can be large; an effect the other way counts as inactive or inconclusive.

Columns and labels:
[1] = target: Glutathione peroxidase 1 (Homo sapiens) (UniProt P07203); assay: Primary qHTS Assay for Inhibitors of Recombinant Selenoprotein Glutathione Peroxidase 1 (GPX1) (AID 1845191); note: nearly all actives have a fitted effect of over 65% in size
How it was run: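 GR-coupled assay: compounds preincubated 30 min at room temperature with GPX1, then reaction started with CHP; final 10 nM GPX1, 1 mM GSH, 0.5 mM CHP, 0.5 mM NADPH, 100 nM GR, 0.01% BSA, pH 7.5 Tris buffer. NADPH fluorescence (340/450 nm) read at 0 and 15 min.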

[2] = target: Phospholipid hydroperoxide glutathione peroxidase GPX4 (Homo sapiens) (UniProt P36969); assay: Primary qHTS Assay for Inhibitors of Recombinant Selenoprotein Glutathione Peroxidase 4 (GPX4) (AID 1845192); note: nearly all actives have a fitted effect of over 65% in size; for activity change, negative = inhibition: series mostly up to about 50 µM; % is set by controls: 0 for no effect and ±100 for the full control effect
How it was run: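 GR-coupled assay: recombinant GPX4 preincubated 30 min with compound at room temperature; final 200 nM GPX4, 1 mM GSH, 0.5 mM cumene hydroperoxide, 0.5 mM NADPH, 100 nM GR, 0.01% BSA, pH 7.5 Tris. NADPH fluorescence (340/450 nm) read at 0 and 15 min.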

[3] = target: Luciferin 4-monooxygenase (Photinus pyralis) (UniProt P08659); assay: Primary firefly luciferase (FLuc) qHTS assay for identification of artifact compounds. (AID 1845220); note: nearly all actives have a fitted effect of over 60% in size;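 for activity change, negative = inhibition: series mostly up to about 54 µM; plate controls were DMSO vehicle for no effect and no enzyme for full effect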
How it was run: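 Enzymatic FLuc inhibition assay: compounds pre-exposed to luciferin/ATP (10 uM each) for 15 min, then purified P. pyralis enzyme at 10 nM added. Read-out: luminescence at 5 min.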

[4] = Primary fluorescence-based thiol-reactive (MSTI) qHTS assay for identification of artifact compounds. (AID 1845221); note: nearly all actives have a fitted effect of over 65% in size; note: potency is the fitted concentration of half-maximal effect;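 for activity change, negative = thiol reactive: series mostly up to about 54 µM; thiol-reactive compounds lower the probe fluorescence signal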
How it was run: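 MSTI probe at 4 uM final in 2% DMSO/PBS pH 7.4; compounds, 1 h at room temperature in dark. Fluorescence Ex/Em 525/598 nm, normalised to Acetyl-MSTI and MSTI, fitted to 4-parameter Hill.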

Phospholipid hydroperoxide glutathione peroxidase GPX4 (Homo sapiens), sequence (P36969 whole entry, looked up): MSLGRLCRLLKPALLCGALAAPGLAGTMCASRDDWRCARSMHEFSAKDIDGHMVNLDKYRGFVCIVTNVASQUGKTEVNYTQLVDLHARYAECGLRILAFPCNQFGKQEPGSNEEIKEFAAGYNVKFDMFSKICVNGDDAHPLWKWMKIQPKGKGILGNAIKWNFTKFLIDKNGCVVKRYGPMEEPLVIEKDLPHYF
Glutathione peroxidase 1 (Homo sapiens), sequence (P07203 whole entry, looked up): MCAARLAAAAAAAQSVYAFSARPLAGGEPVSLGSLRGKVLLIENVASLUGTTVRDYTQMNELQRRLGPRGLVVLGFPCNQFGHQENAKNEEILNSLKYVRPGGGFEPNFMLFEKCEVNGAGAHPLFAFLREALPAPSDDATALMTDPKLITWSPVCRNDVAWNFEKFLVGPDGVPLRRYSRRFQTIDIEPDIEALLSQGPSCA

C=C1CC[C@@]2(OC1)O[C@H]1CC3[C@@H]4CC=C5C[C@H](O[C@H]6OC[C@@H](O)C(O)[C@@H]6O[C@@H]6O[C@@H](C)[C@H](O)[C@@H](O[C@@H]7O[C@H](CO)[C@@H](O)[C@H](O)[C@H]7O)[C@H]6O)C[C@@H](O)[C@]5(C)C4CC[C@]3(C)[C@H]1[C@@H]2C (stereo partly drawn)
inactive: Potency [1] | Potency [2] | activity change, negative = inhibition [3] -10.8% [at 11.6 µM] | activity change, negative = thiol reactive [4] 124% [at 11.5 µM]

CC1CCC2(C(=O)O)CCC3(C)C(=CCC4C5(C)C[C@@H](O)[C@@H](O)C(C)(CO)C5CCC43C)C2C1(C)O (stereo partly drawn)
inactive: Potency [1] | Potency [2] | Potency [3] | Potency [4]

CCC[C@H](N[C@@H](C)C(=O)N1[C@H](C(=O)O)C[C@@H]2CCCC[C@@H]21)C(=O)O
inactive: Potency [1] | Potency [2] | Potency [3] | Potency [4]

COC(=O)C1C(c2ccc(O)cc2)C(C(=O)O)C1c1ccc(O)cc1 (stereo not drawn)
inactive: Potency [1] | Potency [2] | Potency [3] | Potency [4]

COc1cccc(Cn2ncc3c4sc(S(C)=O)cc4n(C)c3c2=O)c1 (stereo not drawn)
inactive: Potency [1] | Potency [2] | Potency [3] | Potency [4]

CC(C)(O)[C@@H]1CC[C@]2(CO)[C@@H](O)CC[C@](C)(O)[C@H]2[C@@H]1O[C@@H]1O[C@H](CO)[C@@H](O)[C@H](O)[C@H]1O
inactive: Potency [1] | Potency [2] | Potency [3] | Potency [4]

C[C@H]1CCN2C[C@]34C[C@@]5(C(=O)Nc6c5ccc5c6OC=CC(C)(C)O5)C(C)(C)C3C[C@]12C(=O)N4C (stereo partly drawn)
inactive: Potency [1] | Potency [2] | Potency [3] | Potency [4]

O=C(C1OC1/C=C/c1ccc2c(c1)OCO2)N1CCCCC1 (stereo not drawn)
inactive: Potency [1] | Potency [2] | Potency [3] | Potency [4]

COc1cc(O)cc2c1C(=O)OC(C)CCCCCCC2 (stereo not drawn)
active: Potency [4] 11.9 µM
inactive: Potency [1] | Potency [2] | Potency [3]

COC(=O)C1=COC(O[C@@H]2O[C@H](CO)[C@@H](O)[C@H](O)[C@H]2O)/C(=C\COC(=O)/C=C/c2ccccc2)C1CC(=O)OCCc1ccc(O)cc1 (stereo partly drawn)
inactive: Potency [1] | Potency [2] | Potency [3] | Potency [4]

CC1=C2C(=O)C=C(CO)C2C2OC(=O)C(CS(=O)(=O)O)C2C(OC(=O)Cc2ccc(O)cc2)C1 (stereo not drawn)
inactive: Potency [1] | Potency [2] | Potency [3]
active: Potency [4] 3.67 µM

CC(C)=C1C[C@@]2(C)C(=CC1=O)CC[C@@H](O)[C@@H]2C
inactive: Potency [1] | Potency [2] | Potency [3] | Potency [4]

CN1CCN(C(=O)c2cc3cc(Cl)ccc3[nH]2)CC1
inactive: Potency [1] | Potency [2] | Potency [3] | Potency [4]

C=C1CCC2C(C)(C)CC(O)CC2(C)C1CCC(C)CCOC(=O)CCC(=O)O (stereo not drawn)
inactive: Potency [1] | Potency [2] | Potency [3] | Potency [4]

C[C@@H]1O[C@@H](O[C@H]2[C@H](OC(=O)[C@]34CCC(C)(C)C[C@H]3C3=CCC5[C@@]6(C)C[C@@H](O)[C@@H](O[C@@H]7O[C@H](CO)[C@@H](O)[C@H](O)[C@H]7O)[C@@](C)(CO)C6[C@H](O)C[C@@]5(C)[C@]3(C)CC4)OC[C@H](O)[C@@H]2O)[C@H](O)[C@H](O[C@@H]2OC[C@](O)(CO)[C@H]2O)[C@H]1O[C@@H]1OC[C@@H](O)[C@H](O[C@H]2O[C@H](C)[C@@H](O)[C@H](O)[C@@H]2O)[C@H]1O (stereo partly drawn)
inactive: Potency [1] | Potency [2] | activity change, negative = inhibition [3] 1.3% [at 11.6 µM] | activity change, negative = thiol reactive [4] 412% [at 11.5 µM]

CC(=O)/C=C/C1(O)C(C)CC(O[C@@H]2O[C@H](CO)[C@@H](O)[C@H](O)[C@H]2O)CC1(C)C (stereo partly drawn)
active: Potency [4] 9.22 µM
inactive: Potency [1] | Potency [2] | Potency [3]

C/C=C/C=C/C(O)=C1/C(=O)[C@]2(C)C(=O)[C@@](C)(O)[C@H]1[C@H]([C@@]1(C)OC(=O)C(C)=C1O)[C@H]2C(=O)CC/C=C/C
active: Potency [4] 4.12 µM
inactive: Potency [1] | Potency [2] | Potency [3]
